# Reference: paper PMC8384837, “Expanding the binding specificity for RNA recognition by a PUF domain”
# What was measured:
# Assay in all cases: yeast three-hybrid, YBZ-1, SC-Leu-His + 0.5 mM 3-AT, 4 days
# Conditions in all cases: tags: N-Gal4 AD-HA kept; label: inside an RPR1-promoter hybrid RNA with tandem MS2 sites; ssRNA
# PUM1 PUF domain R2-QWR = PUM1 PUF domain R2-QWR (Homo sapiens, UniProt Q14671 828-1176, N899Q;Y900W;Q903R)
# Summary of the method: (§1)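 Each repeat of the Pumilio-1 PUF domain was randomized at its three base-contacting residues, and these libraries were co-expressed from a centromeric plasmid with matching RNA elements in strain YBZ-1. After four days on SC-Leu (input) or SC-Leu-His + 0.5 mM 3-AT (selection), the repeat regions were PCR-amplified and Illumina-sequenced. The interaction score compares variant frequency between input and selection as a log change, computed in log2 with a pseudocount of 1 for absent variants.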
# PUM1 PUF domain R5-FHI = PUM1 PUF domain R5-FHI (Homo sapiens, UniProt Q14671 828-1176, C1007F;R1008H;Q1011I)
# Chain of PUM1 PUF domain R5-FHI (Q14671 828-1176 C1007F/R1008H/Q1011I): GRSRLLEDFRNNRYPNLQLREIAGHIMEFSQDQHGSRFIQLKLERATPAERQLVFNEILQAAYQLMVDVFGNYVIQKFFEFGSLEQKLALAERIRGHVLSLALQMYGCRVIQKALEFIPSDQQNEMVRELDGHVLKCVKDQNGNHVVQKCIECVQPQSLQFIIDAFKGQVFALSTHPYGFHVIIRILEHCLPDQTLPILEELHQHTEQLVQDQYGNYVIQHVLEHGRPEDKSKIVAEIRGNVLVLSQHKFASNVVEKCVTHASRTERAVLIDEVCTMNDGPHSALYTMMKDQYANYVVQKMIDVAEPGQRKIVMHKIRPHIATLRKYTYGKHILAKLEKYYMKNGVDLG
# Summary of the method: as §1
# PUM1 PUF domain R5-QKV = PUM1 PUF domain R5-QKV (Homo sapiens, UniProt Q14671 828-1176, C1007Q;R1008K;Q1011V)
# Chain of PUM1 PUF domain R5-QKV (Q14671 828-1176 C1007Q/R1008K/Q1011V): as the sequence (Q14671 828-1176 C1007F/R1008H/Q1011I) above, with F180Q, H181K, I184V counted along it
# Summary of the method: as §1
# PUM1 PUF domain R4-SYP = PUM1 PUF domain R4-SYP (Homo sapiens, UniProt Q14671 828-1176, N971S;H972Y;Q975P)
# Chain of PUM1 PUF domain R4-SYP (Q14671 828-1176 N971S/H972Y/Q975P): as the sequence (Q14671 828-1176 C1007F/R1008H/Q1011I) above, with N144S, H145Y, Q148P, F180C, H181R, I184Q counted along it
# Summary of the method: as §1
# PUM1 PUF domain R4-PRC = PUM1 PUF domain R4-PRC (Homo sapiens, UniProt Q14671 828-1176, N971P;H972R;Q975C)
# Chain of PUM1 PUF domain R4-PRC (Q14671 828-1176 N971P/H972R/Q975C): as the sequence (Q14671 828-1176 C1007F/R1008H/Q1011I) above, with N144P, H145R, Q148C, F180C, H181R, I184Q counted along it
# Summary of the method: as §1
# PUM1 PUF domain R3-NAL = PUM1 PUF domain R3-NAL (Homo sapiens, UniProt Q14671 828-1176, C935N;R936A;Q939L)
# Chain of PUM1 PUF domain R3-NAL (Q14671 828-1176 C935N/R936A/Q939L): as the sequence (Q14671 828-1176 C1007F/R1008H/Q1011I) above, with C108N, R109A, Q112L, F180C, H181R, I184Q counted along it
# Summary of the method: as §1
# PUM1 PUF domain R2-RTQ = PUM1 PUF domain R2-RTQ (Homo sapiens, UniProt Q14671 828-1176, N899R;Y900T)
# Chain of PUM1 PUF domain R2-RTQ (Q14671 828-1176 N899R/Y900T): as the sequence (Q14671 828-1176 C1007F/R1008H/Q1011I) above, with N72R, Y73T, F180C, H181R, I184Q counted along it
# Summary of the method: as §1
# Chain of PUM1 PUF domain R2-QWR (Q14671 828-1176 N899Q/Y900W/Q903R): as the sequence (Q14671 828-1176 C1007F/R1008H/Q1011I) above, with N72Q, Y73W, Q76R, F180C, H181R, I184Q counted along it
sequence,measurement,setting,value
GGCUAGAACUAGUGGAUCCCCCGGCGCCCGGCGGCUCGAGCCCGGGUAAGUGUAAACAGUCUGCAUGCCGCCGGGCGCCAUGCCUGCAGGUCGACUCUAGAAAACAUG,binding signal,PUM1 PUF domain R2-QWR,4.86 log2 enrichment (interaction score)
GGCUAGAACUAGUGGAUCCCCCGGCGCCCGGCGGCUCGAGCCCGGGUAAGUGUUAAUAGUCUGCAUGCCGCCGGGCGCCAUGCCUGCAGGUCGACUCUAGAAAACAUG,binding signal,PUM1 PUF domain R5-FHI,2.85 log2 enrichment (interaction score)
same,binding signal,PUM1 PUF domain R5-QKV,2.71 log2 enrichment (interaction score)
GGCUAGAACUAGUGGAUCCCCCGGCGCCCGGCGGCUCGAGCCCGGGUAAGUGUACAUAGUCUGCAUGCCGCCGGGCGCCAUGCCUGCAGGUCGACUCUAGAAAACAUG,binding signal,PUM1 PUF domain R4-SYP,6.78 log2 enrichment (interaction score)
GGCUAGAACUAGUGGAUCCCCCGGCGCCCGGCGGCUCGAGCCCGGGUAAGUGUAUAUAGUCUGCAUGCCGCCGGGCGCCAUGCCUGCAGGUCGACUCUAGAAAACAUG,binding signal,PUM1 PUF domain R4-SYP,6.95 log2 enrichment (interaction score)
GGCUAGAACUAGUGGAUCCCCCGGCGCCCGGCGGCUCGAGCCCGGGUAAGUGUAAAUAGUCUGCAUGCCGCCGGGCGCCAUGCCUGCAGGUCGACUCUAGAAAACAUG,binding signal,PUM1 PUF domain R4-PRC,2.48 log2 enrichment (interaction score)
same,binding signal,PUM1 PUF domain R3-NAL,3.24 log2 enrichment (interaction score)
GGCUAGAACUAGUGGAUCCCCCGGCGCCCGGCGGCUCGAGCCCGGGUAAGUGUAAAAAGUCUGCAUGCCGCCGGGCGCCAUGCCUGCAGGUCGACUCUAGAAAACAUG,binding signal,PUM1 PUF domain R2-RTQ,2.44 log2 enrichment (interaction score)
